# Screens: PubChem BioAssay, National Center for Advancing Translational Sciences (NCATS)
# p53ts 32C kill = p53ts cell cytotoxicity, permissive temperature; Potency, µM (doses to about 46.1 µM), for inactives: at the top dose activity change, negative = cytotoxicity, hits mostly cytotoxic; AID 924; H1299-p53A138V at 32C, ATP luminescence viability, 24 h; 130,000 tested, 0.93% active;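 also: 0% = DMSO and -100% = full killing by reference compound; nearly all actives have a fitted effect of over 55% in size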
#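 Cells: H1299 p53ts (A138V), 600/well, pre-incubated 16–30 h at 37C. Cpd up to 46 uM, 24 h, 32C. Readout: ATPlite luminescence, 20 min RT. Normalization: DMSO vs tamoxifen 100 uM. AC50 by Hill equation.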
# p53ts 39C tox = cytotoxicity in p53ts cells at nonpermissive temperature. H1299-p53A138V viability at 39C, ATP luminescence, 24 h. Potency, µM (highest dose often 46.1 µM), for inactives: top-dose activity change, negative = cell killing, hits mostly cytotoxic. 130,000 tested, 1.5% active. AID 902; also: % is scaled to controls: 0 for no effect and ±100 for the full control effect; nearly all actives have a fitted effect of over 55% in size
# Imprint erasure = induces erasure of genomic imprints in mouse ES cells. mouse ES Peg3-LacZ reporter, beta-gal luminescence, 40 h. Potency, µM (titrated, usually from 60.7 µM), for inactives: at the highest dose activity change, positive = activation, hits mostly activators. 110,000 tested, 0.02% active
#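 Each well holds 300 Peg3LacZ-Neo (maternal) female ES cells incubated 40 h at 37C, 5% CO2. LacZ is measured by BetaGlo luminescence, with AC50 and maximum efficacy derived from dose-response curves.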
# An asterisk follows results filed as active; ? = inconclusive; · = no result given; [ ] = dose if it differs, or a comment. An excerpt weighted towards active compounds, which were near 1.6% of everything screened. Calls follow the shape of the dose curve; as a rule, active = well fitted curve in the direction sought with a large enough effect; inconclusive = small, poorly fitted or top-dose-only effect, or another doubt; inactive = no such curve, though single readings can be large; an effect the other way counts as inactive or inconclusive. Potency is read from the fitted curve at half-maximal effect.
SMILES,p53ts 32C kill,p53ts 39C tox,Imprint erasure
COc1ccc2nc(SCC(N)=O)[nH]c2c1,4.1%,8.3%,-15.6%
CCc1ccc(C(=O)c2cn(CC(=O)Nc3ccc(F)cc3)c3ccc(OC)cc3c2=O)cc1,-12.8%,-9.4%,-11.0%[10.9 µM]
COc1ccccc1CNc1nc(-c2ccco2)nn1C(=O)c1ccccc1[N+](=O)[O-],?,-1.7%,4.8%[10.9 µM]
CCCCc1ccc(-c2ccc(Br)cc2)nc1,4.4%,37.1%,·
CC1=C(c2ccc(C)c(C)c2)S(=O)(=O)N=C1N1CCC(C(=O)NCCc2ccc(Cl)cc2)CC1,?,12.6µM*,-2.1%[10.9 µM]
O=C1[C@H]2[C@H]3[C@H](O)[C@H](O)C/C(=N/OC[C@@H](O)COCc4ccco4)[C@@H]3CC[C@@H]2C(=O)N1c1cccc(Oc2ccccc2)c1,12.2%[9.22 µM],-4.1%[9.22 µM],·
COc1ccc(CC(=O)Nc2sc3c(c2C(=O)Nc2ccc(C)cc2)CCCCC3)cc1,6.3%,26.7%,-1.9%[10.9 µM]
CCOCCCNS(=O)(=O)c1ccc2c(c1)CCN2C(C)=O,3.9%,-11.8%,-8.2%
CCn1c(=O)c(C(=O)Nc2ccc(C(C)=O)cc2)nc2ccccc21,10µM*,12.6µM*,2.1%[10.9 µM]
Cc1c(/C=C/C(=O)c2ccc(Cl)s2)cnn1C,-3.3%,-3.5%,·
Cc1cc(C)cc(Nc2cc(C(=O)NCCCN(Cc3ccccc3)C(C)C)c3ccccc3n2)c1,-15.7%,15.8µM*,-12.0%[10.9 µM]
Cc1nn(-c2ccc(S(=O)(=O)O)cc2)c(O)c1N=Nc1ccc(-c2ccc(N=Nc3ccc4c(S(=O)(=O)O)cc(S(=O)(=O)O)c(N)c4c3O)c(O)c2)cc1O.[Cu].[Cu],-7.6%[9.22 µM],2.0%[9.22 µM],-6.9%[10.9 µM]
COc1cccc2sc(Nc3nnc(-c4ccccc4Cl)o3)nc12,?,12.6µM*,-49.2%
COC(=O)c1ccc(C(=O)OC)c(NC(=O)c2cnn3c(C(F)F)cc(-c4ccc(C)cc4)nc23)c1,5.2%,26.5%,-9.4%[10.9 µM]
COc1ccc(OCC(=O)Nc2cc(-c3nc4ccccc4s3)ccc2C)cc1,-24.5%,15.8µM*,-15.5%[10.9 µM]
CCC(Sc1nc2cc(OC)c(OC)cc2c(=O)n1Cc1ccc(Cl)cc1)C(=O)NCCOC (stereo not drawn),8.1%,2.3%,-13.8%[10.9 µM]
CCc1ccc(NC(=O)CSc2nc3c(sc4ccccc43)c(=O)n2CCCOC(C)C)cc1,-4.5%,-9.6%,-11.1%[10.9 µM]
CCOc1ccc(C(=O)Nc2ccc3c(c2)OCCO3)cc1Br,?,10µM*,-12.7%[10.9 µM]
CN(C)c1ccc(-c2nc(Nc3ccncc3)c3ccccc3n2)cc1,10µM*,7.94µM*,·
c1cncc(Nc2nc(-c3cccnc3)cs2)c1,8.8%,2.2%,-15.1%
CC(=O)Nc1ccc(NC(=O)c2cc(-c3ccc4c(c3)OCCO4)on2)cc1,?,1.58µM*,-12.1%[10.9 µM]
COc1ccc(-c2cc(C(=O)NCCc3ccccc3)c3c(-c4ccccc4)[nH]nc3n2)cc1,?,12.6µM*,-4.9%[10.9 µM]
Cc1ccc(C2C(C(N)=S)=C(N)OC3=C2C(=O)CC(C)(C)C3)cc1 (stereo not drawn),-5.4%,-23.2%,·
CC(=O)N1CCC2(CC1)CCN(c1cccc(-c3ccccc3)c1)CC2,-8.9%,-23.5%,·
CCCCNc1c(CN)cnc2cc(Cl)ccc12,·,·,-10.6%[10.9 µM]
COCCNc1nc(-c2ccc(N(C)C)cc2)nc2ccccc12,12.6µM*,10µM*,-28.1%
